Measurements as given in PubChem BioAssay (NCI).
This is part of a sample that, as a whole, favours compounds with a hit. Of some 83,000 tested, about 20% had one in any assay.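 Cells were grown in 96-well plates and exposed to the test compound at a single concentration for 48 hours; results are reported as percent growth, with values below 10 considered active.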 A number with no mark means an inactive call. Activity calls are given as the source filed them.

Each compound was assayed on SR leukemia (assay: NCI-60 one-dose screen, 48 h (100 = growth as untreated, 0 = no growth, -100 = all killed)). Conditions: 10 µM unless noted.
Description: Growth inhibition of the SR human tumor cell line is measured as a screen for anti-cancer activity. Cells are grown in 96 well plates and exposed to the test compound for 48 hours. Compounds are tested at a single concentration, which is 10^-5 M for most compounds. The reported endpoint is percent growth (GI% or GIPRCNT), where numbers from 0 - 100% represent growth inhibition, and numbers from -100% - 0 represent cell death. For example, a value of 40 represents 60% growth inhibition. A value of 0 means no net growth occurred over the course of the experiment. A value of -40 indicates 40% of cells at the beginning of the experiment died by the end of the experiment. A value of -100 means all cells are dead at the end of the experiment.
NCI-60 Human Tumor Cell Lines Screen was performed using the standard one-dose NCI protocol, which is described in more detail at https://dtp.cancer.gov/discovery_development/nci-60/default.htm.
Compounds with GIPRCNT values below 10 were considered active. Activity score was based on GIPRCNT using the following formula: […]
Score is 0 for GIPRCNT values of 100 or above, 50 for GIPRCNT values of 0, and 100 for GIPRCNT values of -100.

Compound	growth
CN(C)CCn1c2ccc(N)cc2c2nc3ccccc3nc21	33.3%
Cn1c(SC(C(=O)Nc2ccc(F)cc2)c2ccccc2)nc2ccccc2c1=O (stereo not given)	96.9%
C#C[C@]1(O)CC[C@H]2[C@@H]3CC=C4c5sc(-c6ccccn6)nc5CC[C@]4(C)[C@H]3CC[C@@]21C	29.3%
O=C(Nc1ccccc1)Nc1nc2ccc([N+](=O)[O-])cc2s1	2.29% (active)
CCN1C(=O)N(CC)C2SC(N/N=C/c3cccs3)=NC21 (stereo not given)	15.1%
O=C(Nc1ccc(-c2nc(-c3cccc(O)c3)c(-c3ccnc(Br)c3)[nH]2)cc1)c1ccccc1	-15.2% (active)
CN1CCN(Cc2ccc(NC(=O)c3cncc(C#Cc4cnc5ccc(NC6CCOCC6)nn45)c3)cc2C(F)(F)F)CC1	-37.8% (active)
COc1ccc(-c2nc3cc(Cl)c(Cl)cc3n2CC(=O)N=Nc2c(O)[nH]c3ccc(Cl)cc23)cc1	51.6%
O=C1c2c(c3c4cc(Br)ccc4[nH]c3c3ccc4ccccc4c23)C(=O)N1CCN1CCNCC1	-14.3% (active)
CCN(CC)CCN1C(=O)c2c(c3c4cccnc4[nH]c3c3ccc4ccccc4c23)C1=O	3.65% (active)
COc1ccccc1/C=C/C=N/NC1=NC2C(S1)N(C)C(=O)N2c1ccccc1 (stereo not given)	16.7%
Nc1ccc(-c2nnc(SCc3ccc(O)c4ncccc34)o2)cc1	18.8%
Cc1cccc(NC(c2cc3cccc4ccc5cccc2c5c43)c2nnnn2C(C)(C)C)c1C (stereo not given)	86.3%
O=C1/C(=C/c2ccccc2[N+](=O)[O-])Oc2ccc(O)cc21	2.82% (active)
CS(=O)(=O)c1nccc(-c2c(-c3ccc(F)c(OCCc4ccc(F)cc4)c3)nc3sccn23)n1	0.201% (active)
O=[N+]([O-])c1ccc(-c2nnc(SCc3ccc(O)c4ncccc34)o2)cc1	45%
CCOC(=O)C1=C(C)N=C2Sc3ccccc3N2C1c1ccccc1 (stereo not given)	83.8%
O=c1oc2ccc(-c3ccc(F)cc3F)cc2c(=O)n1-c1ccc(F)c(F)c1	27.5%
C=CCn1c(SCC(=O)c2ccc(OC)cc2)nnc1-c1ccc(OC)cc1	96.1%
C#CCOc1ccc(C(Nc2cc(Cl)ccc2Cl)c2nnnn2C2CCCCC2)cc1 (stereo not given)	87.6%

Compound	growth
Cc1csc(Nc2cccc(Nc3nc(C)cs3)c2)n1	63.9%
COc1ccc(/C=N/Nc2nc(Nc3ccccc3)nc(Nc3ccc(S(N)(=O)=O)cc3)n2)cc1	48.5%
C=C(C)[C@@H]1CC[C@]2(C(=O)ON)CC[C@]3(C)[C@H](CC[C@@H]4[C@@]5(C)C/C(=C/c6ccc(Br)cc6)C(=O)C(C)(C)[C@@H]5CC[C@]43C)[C@@H]12	76.2%
O=C(NCCCNc1cc(-c2cn(-c3ccccc3)nc2-c2cccc(O)c2)ccn1)Nc1cccc(C(F)(F)F)c1	30.2%
O=C(/C=C/c1cccc(O)c1)c1ccc(O)cc1	13%
COc1ccc(C(=O)c2c(N)c(C#N)cn2-c2cccc(OC)c2)cc1	27%
COc1cc(O)c2c(c1)/C=C/C[C@H](O)[C@H](O)C(=O)/C=C\C[C@H](C)OC2=O	-6.77% (active)
COc1cc(-c2nc(SCc3ccc(C)cc3)[nH]c(=O)c2C#N)ccc1OCc1ccccc1	125%
CN(C)C(=O)c1ccccc1-n1cnc2ccccc2c1=O	103%
Nc1ccc(-c2nnc(SCc3ccc(O)c4ncccc34)n2-c2ccccc2)cc1	36.5%
O=C(CN1C(=O)CSC1=O)Nc1ccc(C(=O)/C=C/c2cc3ccccc3nc2Cl)cc1	36.7%
CC(C)Sc1nc(NC2CC2)c(C#N)c(-c2ccccc2)n1	96.5%
C(=C(\C1=NCCN1)n1cnc2ccccc21)/c1ccc2ccccc2c1	42.5%
N/C(=N\c1nc2c(Cl)cccc2s1)C(Cl)(Cl)Cl	94.2%
C#C[C@]1(O)CC[C@H]2[C@@H]3CC=C4c5sc(Nc6cc(OC)ccc6OC)nc5CC[C@]4(C)[C@H]3CC[C@@]21C	3.13% (active)
Oc1ccccc1-c1nnc(SCc2ccc(O)c3ncccc23)n1-c1ccccc1	25.2%
CC(C)(C)CC(C)(C)n1nnnc1C(Nc1ccccc1)c1cc2cccc3ccc4cccc1c4c32 (stereo not given)	82.3%
Clc1ccc(-c2nc3ccc(/C(=N\N=C\c4ccccc4)c4ccccc4)cc3[nH]2)cc1	72.9%
COc1ccc(NC(=O)[C@H](C)N)cc1C(=O)Nc1cccc(-c2cc(=O)c3c(OC)c(OC)c(OC)cc3o2)c1	36.5%
C/C=C/[C@@H]1C=C[C@@H]2C[C@H](C)CC[C@H]2[C@]1(C)/C(O)=C1/C(=O)[C@H](CO)N(C)C1=O	59.2%
